We go through nine molecules from PubChem BioAssay.

Active and inactive are the calls of the source. Unless noted, no rule for the calls is given here.

The nature of assay [1]: compound effects on lung adenocarcinoma cell viability – A549, calcein-AM fluorescence, 48 h, basal, profiling panel (AID 1162). Also: test concentration not given here. Particulars: higher = more signal.
Assay [2] can be described thus: compound effects on differentiated 3T3-L1 adipocyte viability – cell-based, 3T3-L1 adipocytes, calcein-AM fluorescence, 48 h, basal, profiling panel (AID 1163). Also: test concentration not given here. Particulars: 3T3-L1 adipocytes viability, higher = more signal.
Assay [3] can be described thus: compound effects on hepatocellular carcinoma cell viability – HepG2, calcein-AM fluorescence, 48 h, basal, profiling panel (AID 1164). Also: test concentration not given here. The note with it: higher = more signal.
Assay [4] in a line: compound effects on multiple myeloma cell viability – MM1S, calcein-AM fluorescence, 48 h, basal, profiling panel (AID 1165).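 Also: viability of MM1S multiple myeloma cells under basal unstimulated conditions; test concentration not given here.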 The note with it: higher = more signal.
Assay [5] can be described thus: calcein-AM signal in unstimulated myeloma cells – cell-based, calcein-AM fluorescence, 48 h, PK04 Diversity Set, profiling panel (AID 1166).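 Also: cells grown under basal conditions without added stimulus; test concentration not given here.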 The note with it: RPMI8226 myeloma viability, higher = more signal.
Assay [6] can be described thus: JC-1 mitochondrial signal, unstimulated HepG2 cells – cell-based, JC-1 fluorescence, 24 h, 100 nL compound, profiling panel (AID 1167). Also: test concentration not given here. The note with it: HepG2 mitochondrial potential, higher = more signal.
A short description of assay [7]: JC-1 mitochondrial signal, unstimulated adipocytes – cell-based, JC-1 fluorescence, 3T3-L1 adipocytes, 24 h, 100 nL compound, profiling panel (AID 1168). Also: test concentration not given here. Particulars: JC-1 mitochondrial fluorescence, higher = more signal, called active from +8 up or from −8 down.
Assay [8] is described as follows: JC-1 mitochondrial signal, unstimulated myeloma cells – cell-based, JC-1 fluorescence, RPMI8226, 24 h, 100 nL compound, profiling panel (AID 1169). Also: test concentration not given here. Particulars: JC-1 mitochondrial potential fluorescence, higher = more signal.
Assay [9] in a line: JC-1 mitochondrial signal, unstimulated MM1S myeloma – cell-based, JC-1 fluorescence, 24 h, 100 nL compound, profiling panel (AID 1170). Also: test concentration not given here. Particulars: MM1S mitochondrial potential, higher = more signal.
The nature of assay [10]: resazurin metabolic signal in A549 cells – cell-based, resazurin fluorescence, 24 h, PK04 Diversity Set, profiling panel (AID 1171). Also: test concentration not given here. Particulars: A549 viability, higher = more signal, called active from +8 up or from −8 down.
Assay [11] can be described thus: resazurin metabolic signal in HepG2 cells – cell-based, resazurin fluorescence, 24 h, PK04 Diversity Set, profiling panel (AID 1172). Also: test concentration not given here. The note with it: HepG2 viability, higher = more signal.
Assay [12] can be described thus: budding yeast growth changes without added modifier – OD600, strain BY4716, 24 h, basal condition, primary screen (AID 1173). Particulars: S. cerevisiae BY4716 growth, OD600, 24 h; higher = more signal, called active from +8 up or from −8 down.
The nature of assay [13]: viability profiling in MM1S myeloma cells – cell-based, resazurin fluorescence, basal, 24 h, PK04 Diversity Set, profiling panel (AID 1174). Also: test concentration not given here. Particulars: higher = more signal, called active from +8 up or from −8 down.
Assay [14] concerns the target Dihydroorotate dehydrogenase (quinone), mitochondrial (Plasmodium falciparum (isolate 3D7)) (UniProt Q08210). As to the kind of experiment: inhibition of P. falciparum DHODH – biochemical, C-terminal His tag, absorbance 600 nm, primary screen (AID 1175).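 Also: recombinant parasite enzyme with a five histidine tag at its C terminus; test concentration not given here.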 Particulars: PfDHODH enzyme, DCIP absorbance 600 nm; higher = more signal, called active from +8 up or from −8 down.

Assay [15] in a line: inhibition of PAO1 biofilm formation – strain PAO1, LB-PBS medium, absorbance 600 nm, primary screen (AID 1176). Also: test concentration not given here. Particulars: P. aeruginosa PAO1 growth/biofilm, A600, 12 h; higher = more signal.
Assay [16] can be described thus: growth modulation of vineyard yeast isolate – strain RM11-1a, OD600, basal, 24 h, primary screen (AID 1177).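 Also: cultures grown under basal conditions with no added stressor; test concentration not given here.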 Particulars: S. cerevisiae RM11-1a growth, OD600, 24 h; higher = more signal, called active from +8 up or from −8 down.
Assay [17] can be described thus: growth of efflux-deficient E. coli DRC39 – strain DRC39, OD650, 24 h, E. coli filamentation inducers, primary screen (AID 1178).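 Also: growth measured as culture turbidity by optical density at 650 nm; test concentration not given here.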 Particulars: E. coli DRC39 acrAB, higher = more signal, called active from +8 up or from −8 down.
The nature of assay [18]: growth of efflux-deficient E. coli DRC39 – strain DRC39, OD650, 48 h, E. coli filamentation inducers, primary screen (AID 1179).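 Also: screen aims at cell division blockers that make cells filament.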 Particulars: E. coli DRC39 delta-acrAB growth, higher = more signal, called active from +8 up or from −8 down.
The nature of assay [19]: viability profiling in RPMI8226 myeloma cells – cell-based, resazurin fluorescence, basal, 24 h, PK04 Diversity Set, profiling panel (AID 1180).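 Also: RPMI8826 multiple myeloma cell line at 5000 cells per well; test concentration not given here.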 Particulars: higher = more signal.
Assay [20] has as its target E3 ubiquitin-protein ligase XIAP (Homo sapiens) (UniProt P98170). Briefly: small molecules binding XIAP protein – biophysical, small-molecule microarray, fluorescence 635 nm, primary screen (AID 1181).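 Also: score merges 667 nm emission and signal to noise over triplicate slides.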 Particulars: higher = more signal.

Chain of Dihydroorotate dehydrogenase (quinone), mitochondrial (Plasmodium falciparum (isolate 3D7)) (Q08210 whole entry, looked up): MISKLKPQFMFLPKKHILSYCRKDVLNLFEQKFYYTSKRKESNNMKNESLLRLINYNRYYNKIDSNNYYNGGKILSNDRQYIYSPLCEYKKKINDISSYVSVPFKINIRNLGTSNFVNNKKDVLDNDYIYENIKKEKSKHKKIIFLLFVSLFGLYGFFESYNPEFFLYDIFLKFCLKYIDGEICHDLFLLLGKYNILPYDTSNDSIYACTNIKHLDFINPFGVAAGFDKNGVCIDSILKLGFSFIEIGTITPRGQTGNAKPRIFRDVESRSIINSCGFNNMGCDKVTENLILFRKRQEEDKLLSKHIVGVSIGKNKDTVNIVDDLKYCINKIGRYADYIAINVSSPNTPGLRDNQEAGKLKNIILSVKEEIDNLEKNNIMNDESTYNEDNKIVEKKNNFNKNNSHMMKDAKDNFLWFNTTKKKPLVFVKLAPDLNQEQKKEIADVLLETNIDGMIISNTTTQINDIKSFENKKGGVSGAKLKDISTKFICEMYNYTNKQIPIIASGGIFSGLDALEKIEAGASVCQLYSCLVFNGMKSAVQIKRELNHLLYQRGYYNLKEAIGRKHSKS
Chain of E3 ubiquitin-protein ligase XIAP (Homo sapiens) (P98170 whole entry, looked up): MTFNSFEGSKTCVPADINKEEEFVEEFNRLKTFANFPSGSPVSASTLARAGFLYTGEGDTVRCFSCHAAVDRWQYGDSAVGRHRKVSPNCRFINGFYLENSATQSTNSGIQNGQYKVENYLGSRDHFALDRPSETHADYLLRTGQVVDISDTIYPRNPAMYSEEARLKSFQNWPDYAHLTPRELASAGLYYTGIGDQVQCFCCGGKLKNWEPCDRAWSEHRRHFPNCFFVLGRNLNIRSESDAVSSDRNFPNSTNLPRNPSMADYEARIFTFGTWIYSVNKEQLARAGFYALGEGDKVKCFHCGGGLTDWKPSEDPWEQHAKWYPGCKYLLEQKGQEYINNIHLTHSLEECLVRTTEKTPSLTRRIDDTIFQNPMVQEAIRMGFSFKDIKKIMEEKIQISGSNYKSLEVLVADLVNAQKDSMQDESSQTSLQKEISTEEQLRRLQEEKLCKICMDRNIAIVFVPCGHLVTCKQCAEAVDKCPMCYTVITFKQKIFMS

As to `O=C1C[C@]2(c3ccc([N+](=O)[O-])cc3)C(=O)N(CC(F)(F)F)c3cc(CO)ccc3[C@H]2N1CC12CC3CC(CC(C3)C1)C2`, the z-score in [1] is 0.831; in assay [2], -0.425; in assay [3], 0.655; in assay [4] it was 0.489; in assay [5] it was 0.0342; in assay [6], 0.91. The z-score is -1.2 (inactive) in assay [7]; 0.308 in [8]; -0.964 in [9]; -0.399 (inactive) in [10]; 0.961 in assay [11]; 0.695 (inactive) in assay [12]. Moreover, the z-score in assay [13] was -1.2 (inactive); in assay [15] it was 0.503 (inactive); in [16] it was -0.319 (inactive); in assay [17] it was 0.973 (inactive); in [18], 0.672 (inactive); in assay [19] it was -0.157. Also, the composite z-score was -3.73 (inactive) in assay [14] and -0.222 in [20].
Regarding `COc1ccc(CCNC(=O)[C@@]2(c3ccc([N+](=O)[O-])cc3)CC(=O)N(CC34CC5CC(CC(C5)C3)C4)[C@@H]2c2ccc(CO)cc2)cc1`, the z-score was -2.36 in assay [1]; 0.369 in assay [2]; -1.88 in assay [3]; -2.98 in assay [4]; -4.23 in assay [5]; 1.23 in [6]. Besides, the z-score in assay [7] is -0.626 (inactive); in assay [8] it was -0.857; in assay [9] it was -0.452; in [10], -2.29 (inactive); in [11], -1.86; in assay [12], -0.125 (inactive). Also, the z-score in [13] is -2.58 (inactive); in [15], 1.61 (inactive); in assay [16] it was 0.526 (inactive); in assay [17] it was -0.226 (inactive); in [18], -0.281 (inactive); in assay [19], -2.81. Besides, the composite z-score in [14] was 0.682 (inactive); in [20] it was 0.0073.
With `COCCCNC(=O)[C@@]1(C)c2ccccc2C(=O)N(Cc2cc(C(F)(F)F)cc(C(F)(F)F)c2)[C@H]1c1ccc(CO)cc1`, the z-score was -0.0997 in assay [1]; -0.872 in assay [2]; 0.771 in [3]; 0.384 in assay [4]; -0.509 in assay [5]; 1.59 in [6]. Also, the z-score in assay [7] is 1.01 (inactive); in [8], 0.222; in assay [9], -0.668; in assay [10], 0.545 (inactive); in assay [11], -0.063; in [12], -0.0384 (inactive). In addition, the z-score in assay [13] was 0.186 (inactive); in [15], 0.127 (inactive); in assay [16], 0.429 (inactive); in [17] it was 0.534 (inactive); in assay [18], 1.3 (inactive); in assay [19], 0.394. The values for the composite z-score in assay [14] and in assay [20] were 1.03 (inactive) and -0.204, respectively.
For the molecule `COc1cc(C(O)C2C=CC3C(=O)N(c4ccccc4)C(=O)C3N2Nc2ccc(C#N)cc2)cc(OC)c1OC` (stereo not given), the z-score in assay [1] is -1.26; in assay [2], 0.0434; in [3], -0.272; in [4], 0.0375; in assay [5], -0.269; in assay [6] it was -1.36. Also, the z-score is -1.51 (inactive) in assay [7]; 0.433 in assay [8]; -0.314 in assay [9]; -0.404 (inactive) in [10]; -1.28 in [11]; -2.44 (inactive) in [12]. In addition, the z-score in assay [13] was -1.62 (inactive); in [15], 1.36 (inactive); in [16] it was -0.343 (inactive); in [17] it was -0.914 (inactive); in assay [18], -0.386 (inactive); in assay [19], -0.919. The composite z-score was 0.198 (inactive) in assay [14] and 0.0819 in assay [20].
As for `C=C[C@H](C)[C@@H](O)c1ccc(O)c2ccccc12`, the z-score in [1] was -0.573; in [2] it was -0.69; in [3], -0.218; in assay [4], -2.57; in assay [5] it was -1.55; in assay [6], -1.98. Further, the z-score in [7] was -0.641 (inactive); in assay [8] it was -0.94; in assay [9], -1.29; in assay [10] it was -0.292 (inactive); in assay [11], 0.146; in [12], -12.2 (active). Further, the z-score was -1 (inactive) in assay [13]; 1.03 (inactive) in assay [15]; 0.248 (inactive) in [16]; 0.537 (inactive) in assay [17]; 0.445 (inactive) in assay [18]; -0.791 in assay [19]. Also, the composite z-score in assay [14] is -0.177 (inactive); in [20], -0.0622.
Turning to `CC(C)NC(=O)[C@@]1(Cc2ccccc2I)c2ccccc2C(=O)N(Cc2ccccc2)[C@H]1c1ccc(CO)cc1`, the z-score in assay [1] is -0.547; in assay [2] it was -0.405; in [3] it was -0.513; in assay [4] it was 0.525; in assay [5], -0.651; in assay [6], 0.798. The z-score in assay [7] was -1.19 (inactive); in assay [8], -0.638; in assay [9] it was -0.715; in assay [10], 1.29 (inactive); in assay [11], 0.255; in assay [12], -0.659 (inactive). The z-score in assay [13] is -0.329 (inactive); in assay [15], 0.972 (inactive); in assay [16] it was -0.0378 (inactive); in assay [17], -0.24 (inactive); in assay [18], -0.324 (inactive); in assay [19], -0.211. Further, the composite z-score in assay [14] is 0.799 (inactive); in [20], -0.0023.
For the molecule `O=C1N(CCS(=O)(=O)c2ccccc2)Cc2ccccc2[C@H]2OC(c3ccc(OCCCO)cc3)=N[C@@]12CCS(=O)(=O)c1ccccc1`, the z-score in assay [1] is 1.02; in assay [2], 1.46; in assay [3], 1.19; in [4], 0.222; in [5], 0.117; in assay [6], 0.0737. The z-score in assay [7] was 0.557 (inactive); in assay [8] it was -0.81; in assay [9], -0.848; in [10] it was 0.908 (inactive); in assay [11], 0.759; in assay [12] it was 1.83 (inactive). Also, the z-score in assay [13] is 0.935 (inactive); in [15], 0.0533 (inactive); in assay [16] it was 3.07 (inactive); in assay [17], 1.69 (inactive); in assay [18], 1.09 (inactive); in [19], -0.124. The composite z-score was -0.796 (inactive) in assay [14] and -0.15 in assay [20].
As to `CC1=C2[C@@H](CCc3ccccc3)OB(O)C[C@@H]2n2c(=O)n(-c3ccccc3)c(=O)n2C1`, the z-score was 0.328 in [1]; -0.448 in [2]; -0.335 in assay [3]; 0.271 in assay [4]; -1.14 in assay [5]; -2.01 in assay [6]. In addition, the z-score in assay [7] was 0.553 (inactive); in assay [8] it was 0.146; in [9], -0.126; in [10], -0.699 (inactive); in assay [11], -0.32; in assay [12], -2.07 (inactive). Besides, the z-score in assay [13] is -0.498 (inactive); in assay [15] it was -0.177 (inactive); in [16], -0.42 (inactive); in assay [17], -0.618 (inactive); in assay [18], -0.63 (inactive); in assay [19] it was -0.582. Further, the composite z-score in assay [14] was 0.369 (inactive); in [20], 0.0193.
`CC(C)(C)N1CC=CC23O[C@@H]4C=CCOC(=O)[C@@H]4[C@H]2C(=O)N(CCCCCO)[C@@H]3C1=O` (stereo not given in full): the z-score in [1] was -0.52; in [2], 0.468; in [3], -0.542; in assay [4], -0.341; in [5] it was 0.606; in [6] it was -0.667. Further, the z-score is -0.173 (inactive) in assay [7]; 0.828 in assay [8]; 0.388 in assay [9]; -1.08 (inactive) in [10]; -0.308 in assay [11]; 0.285 (inactive) in assay [12]. The z-score in assay [13] was -0.728 (inactive); in [15], 0.0962 (inactive); in [16], -0.0325 (inactive); in [17] it was -1.09 (inactive); in assay [18], -1.2 (inactive); in assay [19], -0.867. For the same molecule, the composite z-score was -0.0531 (inactive) in [14] and 0.333 in [20].
